# Test results reported in PMC7862700, “An all-to-all approach to the identification of sequence-specific readers for epigenetic DNA modifications on cytosine”.
# Assays:
# Assay in all cases: DAPPL (digital affinity profiling via proximity ligation, sequencing); 10 mM Tris-HCl pH 7.5, 50 mM NaCl, 1 mM DTT, 4% glycerol, room temperature, 30 min; GST-TFs on glutathione beads, 16-mer random dsDNA library, 0.1% formaldehyde crosslink after washing; high values mean tight binding
# FLI1 = target: T1, FLI1 (Homo sapiens, UniProt Q01543 1-452); settings: protein: recombinant; tags: N-terminal GST; dsDNA, one strand shown
# T1 sequence: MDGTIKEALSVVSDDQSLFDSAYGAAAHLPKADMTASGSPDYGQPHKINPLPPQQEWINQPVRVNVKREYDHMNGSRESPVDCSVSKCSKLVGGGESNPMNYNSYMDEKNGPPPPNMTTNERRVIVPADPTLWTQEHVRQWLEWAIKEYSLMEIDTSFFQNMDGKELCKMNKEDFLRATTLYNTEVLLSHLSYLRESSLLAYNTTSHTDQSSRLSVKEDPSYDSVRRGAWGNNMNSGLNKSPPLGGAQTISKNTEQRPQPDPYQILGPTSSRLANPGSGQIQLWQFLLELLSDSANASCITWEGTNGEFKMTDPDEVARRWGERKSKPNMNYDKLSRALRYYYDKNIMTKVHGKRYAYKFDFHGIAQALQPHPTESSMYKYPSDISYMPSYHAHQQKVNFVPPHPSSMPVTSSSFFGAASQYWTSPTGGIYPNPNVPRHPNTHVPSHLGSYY
# Method in brief: (§1)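 A tag-only sample was pooled with DNA-barcoded human transcription factors that had been expressed in yeast as GST fusions and captured on glutathione beads. The pools were incubated for 30 min at room temperature with 200 nmole of a random double-stranded 16-mer DNA library in Tris/NaCl/DTT/glycerol buffer, then washed, crosslinked with 0.1% formaldehyde, proximity-ligated (BsaI/T4 ligase, 1 h, 37 °C), PCR-amplified and sequenced on an Illumina NextSeq500. Binding signal is each hexamer's read frequency for a factor divided by its frequency for the tag-only sample.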
# ELK1 = target: T2, ELK1 (Homo sapiens, UniProt P19419 1-428); settings: protein: recombinant; tags: N-terminal GST; dsDNA, one strand shown
# T2 sequence: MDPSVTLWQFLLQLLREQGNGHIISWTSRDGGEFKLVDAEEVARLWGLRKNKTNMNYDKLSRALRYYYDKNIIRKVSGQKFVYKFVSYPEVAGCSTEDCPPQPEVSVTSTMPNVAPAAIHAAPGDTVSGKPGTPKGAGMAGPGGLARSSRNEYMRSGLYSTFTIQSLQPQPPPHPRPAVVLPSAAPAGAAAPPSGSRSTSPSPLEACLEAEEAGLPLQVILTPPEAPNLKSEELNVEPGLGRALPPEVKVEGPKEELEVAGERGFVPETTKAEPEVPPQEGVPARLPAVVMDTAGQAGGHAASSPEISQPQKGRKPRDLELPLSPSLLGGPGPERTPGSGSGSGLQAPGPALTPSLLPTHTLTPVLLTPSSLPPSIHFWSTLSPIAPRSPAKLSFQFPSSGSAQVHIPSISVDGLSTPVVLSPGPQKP
# Method in brief: as §1
# GABPA = target: T3, GABPA (Homo sapiens, UniProt Q06546 1-454); settings: protein: recombinant; tags: N-terminal GST; dsDNA, one strand shown
# T3 sequence: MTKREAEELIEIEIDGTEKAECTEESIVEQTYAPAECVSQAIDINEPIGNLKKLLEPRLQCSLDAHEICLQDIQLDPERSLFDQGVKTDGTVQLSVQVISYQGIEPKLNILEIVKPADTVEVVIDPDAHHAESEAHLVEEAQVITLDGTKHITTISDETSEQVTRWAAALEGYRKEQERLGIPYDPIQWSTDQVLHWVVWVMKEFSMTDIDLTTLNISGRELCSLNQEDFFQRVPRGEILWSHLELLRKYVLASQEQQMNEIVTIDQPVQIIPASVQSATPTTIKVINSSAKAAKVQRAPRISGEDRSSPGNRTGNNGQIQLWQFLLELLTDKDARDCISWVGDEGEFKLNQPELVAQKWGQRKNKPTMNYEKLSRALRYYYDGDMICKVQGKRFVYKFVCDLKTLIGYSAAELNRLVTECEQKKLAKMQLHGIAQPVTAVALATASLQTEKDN
# Method in brief: as §1
# ERG = target: T4, ERG (Homo sapiens, UniProt P11308 1-479); settings: protein: recombinant; tags: N-terminal GST; dsDNA, one strand shown
# T4 sequence: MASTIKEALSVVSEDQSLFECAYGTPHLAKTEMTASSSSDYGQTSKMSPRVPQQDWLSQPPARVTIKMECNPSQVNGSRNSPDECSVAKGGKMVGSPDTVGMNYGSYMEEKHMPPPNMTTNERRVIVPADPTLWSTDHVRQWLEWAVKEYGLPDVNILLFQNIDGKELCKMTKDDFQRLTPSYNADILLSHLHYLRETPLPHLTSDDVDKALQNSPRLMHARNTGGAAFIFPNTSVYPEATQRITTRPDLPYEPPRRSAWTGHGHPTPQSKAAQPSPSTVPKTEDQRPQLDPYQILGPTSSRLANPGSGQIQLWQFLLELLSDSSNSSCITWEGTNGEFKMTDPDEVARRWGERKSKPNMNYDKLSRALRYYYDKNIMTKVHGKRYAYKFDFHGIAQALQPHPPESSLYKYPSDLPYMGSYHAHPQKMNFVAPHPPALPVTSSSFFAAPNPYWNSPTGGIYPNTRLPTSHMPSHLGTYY
# Method in brief: as §1
# ELF1 = ELF1 (Homo sapiens, UniProt P32519 1-619); settings: protein: recombinant; tags: N-terminal GST; dsDNA, one strand shown
# Method in brief: as §1
# EHF = target: T5, EHF (Homo sapiens, UniProt Q9NZC4 1-300); settings: protein: recombinant; tags: N-terminal GST; dsDNA, one strand shown
# T5 sequence: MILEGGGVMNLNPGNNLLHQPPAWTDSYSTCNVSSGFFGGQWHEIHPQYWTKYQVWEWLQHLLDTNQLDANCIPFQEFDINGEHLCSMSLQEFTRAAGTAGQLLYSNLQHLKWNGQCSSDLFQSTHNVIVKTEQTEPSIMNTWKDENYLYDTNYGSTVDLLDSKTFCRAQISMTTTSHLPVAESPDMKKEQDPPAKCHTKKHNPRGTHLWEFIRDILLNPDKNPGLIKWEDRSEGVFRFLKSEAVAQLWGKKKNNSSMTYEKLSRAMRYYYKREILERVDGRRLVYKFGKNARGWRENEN
# Method in brief: as §1
# SPI1 = SPI1 (Homo sapiens, UniProt P17947 1-270); settings: protein: recombinant; tags: N-terminal GST; dsDNA, one strand shown
# Method in brief: as §1
# SPIB = SPIB (Homo sapiens, UniProt Q01892 1-262); settings: protein: recombinant; tags: N-terminal GST; dsDNA, one strand shown
# Method in brief: as §1
# ELK3 = target: T6, ELK3 (Homo sapiens, UniProt P41970 1-407); settings: protein: recombinant; tags: N-terminal GST; dsDNA, one strand shown
# T6 sequence: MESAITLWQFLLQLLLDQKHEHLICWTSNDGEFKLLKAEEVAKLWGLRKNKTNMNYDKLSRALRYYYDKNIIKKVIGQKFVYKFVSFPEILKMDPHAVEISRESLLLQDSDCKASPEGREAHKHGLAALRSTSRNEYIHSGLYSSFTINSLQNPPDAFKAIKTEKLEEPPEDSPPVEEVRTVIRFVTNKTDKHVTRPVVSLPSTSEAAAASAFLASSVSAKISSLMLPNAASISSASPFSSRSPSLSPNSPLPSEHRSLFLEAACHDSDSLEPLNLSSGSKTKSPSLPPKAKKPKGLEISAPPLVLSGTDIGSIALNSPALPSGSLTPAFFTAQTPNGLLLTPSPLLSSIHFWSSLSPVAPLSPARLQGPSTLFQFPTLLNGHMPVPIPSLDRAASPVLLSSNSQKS
# Method in brief: as §1
# FEV = target: T7, FEV (Homo sapiens, UniProt Q99581 1-238); settings: protein: recombinant; tags: N-terminal GST; dsDNA, one strand shown
# T7 sequence: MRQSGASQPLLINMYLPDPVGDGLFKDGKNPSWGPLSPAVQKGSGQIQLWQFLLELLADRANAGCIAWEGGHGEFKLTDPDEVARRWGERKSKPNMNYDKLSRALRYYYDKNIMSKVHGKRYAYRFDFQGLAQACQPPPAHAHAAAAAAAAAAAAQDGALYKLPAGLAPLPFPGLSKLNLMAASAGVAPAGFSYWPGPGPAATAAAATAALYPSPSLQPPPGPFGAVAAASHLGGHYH
# Method in brief: as §1
# ETV5 = ETV5 (Homo sapiens, UniProt P41161 1-510); settings: protein: recombinant; tags: N-terminal GST; dsDNA, one strand shown
# Method in brief: as §1
# HSF1 = HSF1 (Homo sapiens, UniProt Q00613 1-529); settings: protein: recombinant; tags: N-terminal GST; chain copies: 3; dsDNA, one strand shown
# Method in brief: as §1
# SPIC = target: T8, SPIC (Homo sapiens, UniProt Q8N5J4 1-248); settings: protein: recombinant; tags: N-terminal GST; dsDNA, one strand shown
# T8 sequence: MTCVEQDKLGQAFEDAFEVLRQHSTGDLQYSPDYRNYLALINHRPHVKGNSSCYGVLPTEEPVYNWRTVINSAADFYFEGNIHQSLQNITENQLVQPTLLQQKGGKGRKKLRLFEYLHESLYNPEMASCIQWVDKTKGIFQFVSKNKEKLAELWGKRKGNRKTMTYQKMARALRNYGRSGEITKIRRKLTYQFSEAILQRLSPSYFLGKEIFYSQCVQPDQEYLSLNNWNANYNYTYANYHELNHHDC
# Method in brief: as §1
# ELF4 = ELF4 (Homo sapiens, UniProt Q99607 1-663); settings: protein: recombinant; tags: N-terminal GST; dsDNA, one strand shown
# Method in brief: as §1
# ELK4 = target: T9, ELK4 (Homo sapiens, UniProt P28324-2 1-405); settings: protein: recombinant; tags: N-terminal GST; dsDNA, one strand shown
# T9 sequence: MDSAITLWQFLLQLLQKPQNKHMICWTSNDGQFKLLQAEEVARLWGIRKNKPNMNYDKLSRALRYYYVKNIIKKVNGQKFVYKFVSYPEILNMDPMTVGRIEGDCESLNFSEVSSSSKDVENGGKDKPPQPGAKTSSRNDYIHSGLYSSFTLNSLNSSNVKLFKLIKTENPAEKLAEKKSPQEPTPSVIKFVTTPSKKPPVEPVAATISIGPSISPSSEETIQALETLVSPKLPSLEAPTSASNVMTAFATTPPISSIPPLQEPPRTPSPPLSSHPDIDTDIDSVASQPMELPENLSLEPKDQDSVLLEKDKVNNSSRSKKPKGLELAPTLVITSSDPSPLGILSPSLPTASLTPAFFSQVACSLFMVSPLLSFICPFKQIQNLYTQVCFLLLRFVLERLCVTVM
# Method in brief: as §1
# ETV2 = target: T10, ETV2 (Homo sapiens, UniProt O00321 1-342); settings: protein: recombinant; tags: N-terminal GST; dsDNA, one strand shown
# T10 sequence: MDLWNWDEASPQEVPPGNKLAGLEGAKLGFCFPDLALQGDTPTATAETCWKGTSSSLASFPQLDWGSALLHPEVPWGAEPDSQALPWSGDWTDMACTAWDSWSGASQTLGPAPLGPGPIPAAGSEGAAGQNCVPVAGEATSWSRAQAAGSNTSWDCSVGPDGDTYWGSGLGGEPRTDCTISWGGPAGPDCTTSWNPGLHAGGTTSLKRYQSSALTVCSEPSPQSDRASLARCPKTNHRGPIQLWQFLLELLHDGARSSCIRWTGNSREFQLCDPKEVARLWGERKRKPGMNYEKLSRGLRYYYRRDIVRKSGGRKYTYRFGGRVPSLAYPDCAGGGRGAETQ
# Method in brief: as §1
# ELF3 = target: T11, ELF3 (Homo sapiens, UniProt P78545 1-371); settings: protein: recombinant; tags: N-terminal GST; dsDNA, one strand shown
# T11 sequence: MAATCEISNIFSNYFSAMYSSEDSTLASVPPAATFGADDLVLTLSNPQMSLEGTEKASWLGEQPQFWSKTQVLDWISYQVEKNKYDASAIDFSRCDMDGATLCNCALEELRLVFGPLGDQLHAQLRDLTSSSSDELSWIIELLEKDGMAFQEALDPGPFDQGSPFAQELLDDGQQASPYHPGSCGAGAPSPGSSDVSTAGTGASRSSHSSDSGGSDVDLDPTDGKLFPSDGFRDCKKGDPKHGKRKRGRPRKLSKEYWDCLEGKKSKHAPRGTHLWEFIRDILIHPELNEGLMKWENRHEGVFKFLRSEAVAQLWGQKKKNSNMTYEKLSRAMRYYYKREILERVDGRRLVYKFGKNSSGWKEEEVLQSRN
# Method in brief: as §1
# CRX = CRX (Homo sapiens, UniProt O43186 1-299); settings: protein: recombinant; tags: N-terminal GST; dsDNA, one strand shown
# Method in brief: as §1
# ETV1 = ETV1 (Homo sapiens, UniProt P50549 1-477); settings: protein: recombinant; tags: N-terminal GST; dsDNA, one strand shown
# Method in brief: as §1
# ELF4, sequence (Q99607 whole entry): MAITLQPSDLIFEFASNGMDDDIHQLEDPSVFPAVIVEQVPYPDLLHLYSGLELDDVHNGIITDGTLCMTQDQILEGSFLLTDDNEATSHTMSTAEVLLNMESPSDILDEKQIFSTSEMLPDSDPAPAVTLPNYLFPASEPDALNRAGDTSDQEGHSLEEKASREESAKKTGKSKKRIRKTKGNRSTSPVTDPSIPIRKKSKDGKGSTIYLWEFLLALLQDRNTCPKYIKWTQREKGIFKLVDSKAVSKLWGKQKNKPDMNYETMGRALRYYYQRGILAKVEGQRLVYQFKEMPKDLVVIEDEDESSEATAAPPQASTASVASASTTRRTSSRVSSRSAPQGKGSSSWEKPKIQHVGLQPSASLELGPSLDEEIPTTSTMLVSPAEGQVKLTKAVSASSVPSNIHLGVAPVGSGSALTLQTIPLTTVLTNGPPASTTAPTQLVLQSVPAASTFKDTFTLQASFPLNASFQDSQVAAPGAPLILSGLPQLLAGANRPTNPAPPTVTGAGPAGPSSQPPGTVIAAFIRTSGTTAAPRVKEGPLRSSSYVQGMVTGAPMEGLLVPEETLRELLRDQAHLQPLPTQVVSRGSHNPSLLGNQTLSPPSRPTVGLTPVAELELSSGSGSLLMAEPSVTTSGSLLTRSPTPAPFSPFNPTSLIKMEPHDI
# CRX, sequence (O43186 whole entry): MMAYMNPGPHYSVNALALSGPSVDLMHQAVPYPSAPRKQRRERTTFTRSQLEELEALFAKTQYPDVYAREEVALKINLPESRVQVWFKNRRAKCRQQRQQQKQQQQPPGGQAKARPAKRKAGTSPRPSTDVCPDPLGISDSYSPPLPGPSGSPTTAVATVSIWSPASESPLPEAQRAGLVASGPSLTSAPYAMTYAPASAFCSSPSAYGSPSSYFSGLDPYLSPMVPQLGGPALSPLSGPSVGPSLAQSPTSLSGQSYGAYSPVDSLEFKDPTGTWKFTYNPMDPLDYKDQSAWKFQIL
# SPIB, sequence (Q01892 whole entry): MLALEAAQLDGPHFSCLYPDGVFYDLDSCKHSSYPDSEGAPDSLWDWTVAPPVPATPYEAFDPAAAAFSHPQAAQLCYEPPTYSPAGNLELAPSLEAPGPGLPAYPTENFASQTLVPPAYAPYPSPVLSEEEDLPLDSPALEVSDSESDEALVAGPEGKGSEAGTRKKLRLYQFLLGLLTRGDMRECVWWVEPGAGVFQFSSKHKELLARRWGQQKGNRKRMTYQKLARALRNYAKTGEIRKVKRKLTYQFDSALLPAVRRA
# ETV5, sequence (P41161 whole entry): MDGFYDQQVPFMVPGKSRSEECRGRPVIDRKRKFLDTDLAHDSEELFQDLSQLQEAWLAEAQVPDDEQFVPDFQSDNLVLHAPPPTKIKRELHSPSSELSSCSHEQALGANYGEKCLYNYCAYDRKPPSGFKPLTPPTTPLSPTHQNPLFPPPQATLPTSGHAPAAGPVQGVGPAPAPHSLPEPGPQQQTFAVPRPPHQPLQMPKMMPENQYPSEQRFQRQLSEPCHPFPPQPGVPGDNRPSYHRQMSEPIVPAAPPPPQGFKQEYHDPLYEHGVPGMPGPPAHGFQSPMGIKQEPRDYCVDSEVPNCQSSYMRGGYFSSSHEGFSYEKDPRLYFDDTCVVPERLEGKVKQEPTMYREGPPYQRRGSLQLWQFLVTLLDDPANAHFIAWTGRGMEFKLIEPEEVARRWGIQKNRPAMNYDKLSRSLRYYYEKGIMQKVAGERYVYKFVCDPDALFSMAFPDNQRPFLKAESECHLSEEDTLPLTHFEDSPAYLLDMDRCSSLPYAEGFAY
# ELF1, sequence (P32519 whole entry): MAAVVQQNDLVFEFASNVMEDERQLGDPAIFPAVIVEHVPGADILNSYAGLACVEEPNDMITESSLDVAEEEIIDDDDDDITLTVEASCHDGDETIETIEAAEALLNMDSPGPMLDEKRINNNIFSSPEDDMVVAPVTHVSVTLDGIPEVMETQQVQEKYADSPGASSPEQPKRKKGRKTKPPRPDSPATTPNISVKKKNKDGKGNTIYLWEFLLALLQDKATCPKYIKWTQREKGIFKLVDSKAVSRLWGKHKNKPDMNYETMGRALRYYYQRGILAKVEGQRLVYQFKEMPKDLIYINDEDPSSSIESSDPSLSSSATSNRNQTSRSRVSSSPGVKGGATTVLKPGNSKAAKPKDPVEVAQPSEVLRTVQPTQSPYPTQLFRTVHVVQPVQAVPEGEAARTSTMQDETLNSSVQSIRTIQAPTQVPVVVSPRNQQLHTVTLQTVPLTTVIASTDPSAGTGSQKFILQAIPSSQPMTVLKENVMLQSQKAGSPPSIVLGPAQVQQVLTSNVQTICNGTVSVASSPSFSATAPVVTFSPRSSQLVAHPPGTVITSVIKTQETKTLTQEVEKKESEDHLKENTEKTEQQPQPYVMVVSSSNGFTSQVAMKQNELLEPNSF
# HSF1, sequence (Q00613 whole entry): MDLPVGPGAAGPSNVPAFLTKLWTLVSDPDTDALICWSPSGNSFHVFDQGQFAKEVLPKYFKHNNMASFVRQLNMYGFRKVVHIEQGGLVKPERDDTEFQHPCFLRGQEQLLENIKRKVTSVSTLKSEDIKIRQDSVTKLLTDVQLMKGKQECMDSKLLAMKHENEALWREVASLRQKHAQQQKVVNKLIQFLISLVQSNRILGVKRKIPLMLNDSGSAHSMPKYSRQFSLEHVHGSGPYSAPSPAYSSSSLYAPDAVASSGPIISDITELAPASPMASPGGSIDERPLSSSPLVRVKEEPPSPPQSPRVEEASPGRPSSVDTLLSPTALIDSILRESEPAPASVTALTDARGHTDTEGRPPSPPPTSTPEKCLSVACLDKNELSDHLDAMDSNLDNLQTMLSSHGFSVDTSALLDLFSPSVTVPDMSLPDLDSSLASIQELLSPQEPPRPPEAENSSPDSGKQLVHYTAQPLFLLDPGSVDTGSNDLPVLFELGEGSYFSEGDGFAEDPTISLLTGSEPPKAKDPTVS
# ETV1, sequence (P50549 whole entry): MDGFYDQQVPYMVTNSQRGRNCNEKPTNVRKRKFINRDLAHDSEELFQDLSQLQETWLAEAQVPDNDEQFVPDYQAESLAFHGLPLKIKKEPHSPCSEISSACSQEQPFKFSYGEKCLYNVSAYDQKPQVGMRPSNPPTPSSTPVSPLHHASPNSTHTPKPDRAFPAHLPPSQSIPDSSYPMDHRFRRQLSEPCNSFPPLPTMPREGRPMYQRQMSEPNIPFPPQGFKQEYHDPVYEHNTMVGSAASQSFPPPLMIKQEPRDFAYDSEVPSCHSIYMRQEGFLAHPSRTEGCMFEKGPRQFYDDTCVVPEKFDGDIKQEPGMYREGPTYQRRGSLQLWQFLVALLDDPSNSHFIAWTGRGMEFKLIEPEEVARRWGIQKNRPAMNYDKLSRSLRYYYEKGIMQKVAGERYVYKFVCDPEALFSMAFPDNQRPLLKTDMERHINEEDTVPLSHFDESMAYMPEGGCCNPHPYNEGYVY
sequence,measurement,setting,value
AAGGAT,binding signal,FLI1,"1.14 fold enrichment (6-mer frequency, TF over GST control)"
same,binding signal,ELK1,"1.19 fold enrichment (6-mer frequency, TF over GST control)"
same,binding signal,GABPA,"1.12 fold enrichment (6-mer frequency, TF over GST control)"
same,binding signal,ERG,"1.17 fold enrichment (6-mer frequency, TF over GST control)"
same,binding signal,ELF1,"1.22 fold enrichment (6-mer frequency, TF over GST control)"
same,binding signal,EHF,"1.25 fold enrichment (6-mer frequency, TF over GST control)"
same,binding signal,SPI1,"1.12 fold enrichment (6-mer frequency, TF over GST control)"
same,binding signal,SPIB,"1.19 fold enrichment (6-mer frequency, TF over GST control)"
same,binding signal,ELK3,"1.13 fold enrichment (6-mer frequency, TF over GST control)"
same,binding signal,FEV,"1.1 fold enrichment (6-mer frequency, TF over GST control)"
same,binding signal,ETV5,"1.17 fold enrichment (6-mer frequency, TF over GST control)"
same,binding signal,HSF1,"1.5 fold enrichment (6-mer frequency, TF over GST control)"
same,binding signal,SPIC,"1.09 fold enrichment (6-mer frequency, TF over GST control)"
same,binding signal,ELF4,"1.13 fold enrichment (6-mer frequency, TF over GST control)"
same,binding signal,ELK4,"1.08 fold enrichment (6-mer frequency, TF over GST control)"
same,binding signal,ETV2,"1.24 fold enrichment (6-mer frequency, TF over GST control)"
same,binding signal,ELF3,"1.13 fold enrichment (6-mer frequency, TF over GST control)"
same,binding signal,CRX,"1.97 fold enrichment (6-mer frequency, TF over GST control)"
same,binding signal,ETV1,"1.12 fold enrichment (6-mer frequency, TF over GST control)"
